From a collection of fitness landscapes (doi:10.1016/j.celrep.2020.107928)
In all, about 81,000 sequences were measured (“one-hybrid fitness for binding parS DNA”: median about -0.17, highest 2% from about 0.51 on). For the sample, the highest values were picked, then their nearest neighbours and some sequences at random.

B1: Caulobacter ParB omega fusion; a variant is named by its letters at X, in order, B8GW30 (parent)
chain: MESVVVGEPGMSEGRRGLGRGLSALLGEVDAAPAQAPGEQLGGSREAPIEILQRNPDQPRRTFREEDLEDLSNSIREKGVLQPILVRPSPDTAGEYQIVAGERAWRAAQRAGLKTVPIMVRELDDLAVLEIGIIENVQRADLNVLEEALSYKVLMEKFERTQENIAQTIGKSXSHVANXMRLLXLPDEVQSYLVSGELTAXHARAIAAAADPVALAKQIIEGGLSVRETEALARKAPNLSAGKSKGGRPPRVKDTDTQALESDLSSVLGLDVSIDHRGSTGTLTITYATLEQLDDLCNRLTRGI

Variants of: B1
Test: one-hybrid fitness for binding parS DNA (scaled: cognate 1, non-cognate 0); higher = stronger binding
Conditions: with parS DNA site
Summary of the method: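 Bacterial one-hybrid selection in E. coli USO rpoZ- hisB- pyrF- with a HIS3 reporter carrying the site 19 bp from the promoter, screening Caulobacter ParB libraries with four specificity codons randomised (NNS). Cells grew 48 hours at 37°C on M9-minus-histidine plus 0.1 mM IPTG and 5 mM 3-AT. Plasmids before and after selection were Illumina-sequenced, three replicate libraries pooled, and variants under 10 reads dropped. Fitness is the log change in variant-to-wild-type read ratio, rescaled to cognate 1, non-cognate 0.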

Variant | one-hybrid fitness for binding parS DNA
NFYC | ≤ 0.2
DMTG | ≤ 0.2
RGHS | 0.73
RGRD | ≤ 0.2
RGAP | ≤ 0.2
RGYD | ≤ 0.2
RGHD | ≤ 0.2
RGAT | 0.524
RGYS | 0.586
RGRP | ≤ 0.2
RGFT | 0.455
RGRS | 0.932
RGPS | 0.336
RGHH | ≤ 0.2
NMTN | ≤ 0.2
HQTD | ≤ 0.2
CKKK | ≤ 0.2
SMHA | ≤ 0.2
LLCV | ≤ 0.2
RNEW | ≤ 0.2
RGLD | ≤ 0.2
RGLS | 0.65
RGLN | ≤ 0.2
GMLK | ≤ 0.2
TTDG | ≤ 0.2

Variant | one-hybrid fitness for binding parS DNA
RVPH | ≤ 0.2
RVIH | ≤ 0.2
RVIC | 0.846
RVPN | ≤ 0.2
RVIN | 0.334
RVPC | 0.637
HYPN | ≤ 0.2
ITNM | ≤ 0.2
RDKT | ≤ 0.2
RSKK | ≤ 0.2
RPKT | ≤ 0.2
RSKT | 0.796
REKT | 0.369
RCKT | 0.748
PRHS | ≤ 0.2
MIYR | ≤ 0.2
VPKS | ≤ 0.2
TLQM | ≤ 0.2
DTMA | ≤ 0.2
RTMA | 0.582
AYMA | ≤ 0.2
NRMA | ≤ 0.2
DRMA | ≤ 0.2
RRMA | 0.809
RWMA | 0.287

Variant | one-hybrid fitness for binding parS DNA
RFMA | 0.504
SYMA | ≤ 0.2
RYMA | 0.553
RSMA | 0.576
NTMA | ≤ 0.2
NGLP | ≤ 0.2
DLGV | ≤ 0.2
QGYV | ≤ 0.2
HVLF | ≤ 0.2
IQVR | ≤ 0.2
RYHV | ≤ 0.2
WPYE | ≤ 0.2
RRPL | ≤ 0.2
ALDW | ≤ 0.2
VVHY | ≤ 0.2
RGMA | 0.283
RKMA | 0.54
RMMA | 0.643
RIMA | 0.6
RDMA | ≤ 0.2
RAMA | 0.565
DVGK | 0.252
PLIV | ≤ 0.2
KHAR | ≤ 0.2
MMTD | ≤ 0.2

Variant | one-hybrid fitness for binding parS DNA
HGPW | ≤ 0.2
CYVF | ≤ 0.2
NKSN | ≤ 0.2
THAA | ≤ 0.2
HRMC | 0.225
YECR | ≤ 0.2
PLHI | ≤ 0.2
EKSD | ≤ 0.2
KREK | ≤ 0.2
QAYP | ≤ 0.2
PIYC | ≤ 0.2
RCMA | 0.609
RNMA | 0.47
RHMA | 0.503
RPMA | ≤ 0.2
RLMA | 0.613
VSPG | ≤ 0.2
TMCY | ≤ 0.2
DQLR | ≤ 0.2
RRIF | ≤ 0.2
RRIT | 0.693
RRPT | 0.761
RRPH | ≤ 0.2
RRPP | ≤ 0.2
RRID | ≤ 0.2
